Reference: PubChem BioAssay

target: Luciferin 4-monooxygenase (Photinus pyralis) (UniProt P08659); assay: inhibition of purified Photinus pyralis luciferase – biochemical, luminescence, purified enzyme, 2006 set, primary screen (AID 1141); conditions: purified firefly luciferase, SteadyGlo luminescence, 30 min; higher = more signal, called active from +8 up or from −8 down;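 further: cell-free assay with purified firefly luciferase at 100 ng per well in PBS; test concentration not given here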
Sequence (P08659 whole entry, looked up): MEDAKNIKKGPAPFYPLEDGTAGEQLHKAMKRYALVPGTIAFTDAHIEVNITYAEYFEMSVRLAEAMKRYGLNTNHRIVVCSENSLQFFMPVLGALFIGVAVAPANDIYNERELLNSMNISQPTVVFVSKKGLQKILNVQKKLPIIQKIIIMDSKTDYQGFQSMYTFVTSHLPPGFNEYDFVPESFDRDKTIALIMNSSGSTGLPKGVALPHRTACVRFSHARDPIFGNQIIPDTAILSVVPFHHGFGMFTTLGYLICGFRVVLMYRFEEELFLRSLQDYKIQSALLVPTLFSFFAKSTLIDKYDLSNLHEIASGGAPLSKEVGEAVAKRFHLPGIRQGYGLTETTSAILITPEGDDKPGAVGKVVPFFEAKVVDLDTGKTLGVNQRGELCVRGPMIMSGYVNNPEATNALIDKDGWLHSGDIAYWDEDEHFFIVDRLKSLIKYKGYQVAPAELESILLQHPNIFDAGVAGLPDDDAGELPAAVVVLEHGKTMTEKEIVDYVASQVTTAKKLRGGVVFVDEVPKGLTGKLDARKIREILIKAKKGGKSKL

z-score, inactive:
COCCCNC(=O)[C@@]1(Cc2ccccc2N=[N+]=[N-])N=C(c2ccc(OCCCO)cc2)O[C@H]1c1ccccc1N=[N+]=[N-] -3.37
Cc1ccc(S[C@]2(C(=O)NC(C)C)CC(=O)N(Cc3ccccc3Cl)[C@@H]2c2ccc(CO)cc2I)cc1 -0.102
CC(C)c1ccc(NN2C(C(O)c3cc(C(F)(F)F)cc(C(F)(F)F)c3)C=CC3C(=O)N(c4ccccc4)C(=O)C32)cc1 (stereo not drawn) 0.0708
CCOC(=O)[C@H]1C/C=C/C[C@H](C(=O)OCC)C(=O)O[C@H]2[C@@H](OC)O[C@H](CO)[C@@H](OC(=O)Nc3cccc(F)c3)[C@@H]2OC1=O -1.14
C=CCC(OC(C)=O)[C@@H]1[C@@H](N(Cc2ccc(-c3cccc(C(F)(F)F)c3)o2)C(=O)c2ccc(-c3ccccc3)cc2)c2cc(OCCCO)ccc2N1C(=O)c1ccc(-c2ccccc2)cc1 (stereo partly drawn) -0.277
O=C1O[C@H](c2ccccc2)[C@H](c2ccccc2)N2[C@H]1[C@@H](C(=O)NC[C@H](O)c1ccccc1)[C@]1(C(=O)Nc3ccccc31)[C@H]2c1ccc(OCCO)cc1 -0.609
C=CCOC(=O)[C@H]1[C@@H]2C(=O)O[C@@H](c3ccccc3)[C@@H](c3ccccc3)N2[C@@H](c2ccc(OCCOC(=O)[C@H]3C[C@H]4C(=O)N5CCC[C@H]5C(=O)N4[C@H]3c3ccc(O)cc3)cc2)[C@]12C(=O)Nc1ccc(I)cc12 0.269
O=C1NC(=O)C2C1C=CC(C(O)Cc1ccccc1)N2Nc1ccc(Cl)cc1Cl (stereo not drawn) 0.981
CN(C)C(=O)[C@]1(Cc2ccccc2N=[N+]=[N-])N=C(c2ccc(OCCCO)cc2)O[C@@H]1c1ccccc1 -1.08
COCCOC(=O)N1C(=O)[C@@]2(c3cc(C#CC4=CCCCC4)ccc31)[C@H](C(=O)Nc1nc3ccccc3s1)[C@H]1C(=O)O[C@H](c3ccccc3)[C@H](c3ccccc3)N1[C@@H]2c1ccc(OCCO)cc1 -5.3
C=CC[C@@]1(C(N)=O)N=C(c2ccc(OCCCO)cc2)O[C@@H]1c1ccccc1CN=[N+]=[N-] -1.35
C#CCN(CC1=CCCCC1)[C@H](c1ccccc1Br)[C@@H](O)Cc1ccccc1 -0.688
COc1ccc(C(=O)Nc2ccc(CN3C(=O)[C@@]4(O[C@@H](CCO)[C@H]([Si](C)(C)c5ccc(OC)cc5)[C@H]4C)c4ccccc43)cc2)cc1 -0.555
COC(=O)[C@@]1(Cc2ccc(F)cc2)[C@H]2c3cc(C(=O)N(C)C)n(CC4CC4)c3C[C@H]2CN1C(=O)c1ccccc1 0.184
O=C(NCc1ccc(F)cc1)[C@H]1C[C@H]2C(=O)N[C@@H](Cc3ccccc3)C(=O)N2[C@H]1c1ccc(O)cc1 -0.568
COc1ccc(C(=O)Nc2ccc(CN3C(=O)[C@@]4(O[C@@H](CC(=O)N5CCC[C@H]5CO)[C@H]([Si](C)(C)c5ccc(OC)cc5)[C@H]4C)c4ccccc43)cc2)cc1 -2.38
CN(C)CCCNC(=O)[C@@]1(c2ccc([N+](=O)[O-])cc2)CC(=O)N(C2CCCCC2)[C@@H]1c1ccc(CO)cc1 -0.0244
C=CCN1C(=O)[C@@]2(O[C@@H](CCO)[C@H]([Si](C)(C)c3ccc(OC)cc3)[C@H]2C)c2cc(NC(=O)c3ccc(OC)cc3)ccc21 -1.26
C=C(CCCC)/C(=C/C[C@@H](OC(C)=O)c1ccccc1OCCO)c1cnc2ccccc2c1 -0.754
COC(=O)[C@@]1(Cc2ccc(OC)cc2)[C@H]2c3cc(C(=O)N(C)C)n(Cc4cccc5ccccc45)c3C[C@H]2CN1C(=O)c1ccccc1 0.629
CC(=O)NCCCC[C@@H]1NC(=O)[C@@H]2C[C@H](C(=O)NCCCCCCNC(=O)CS)[C@H](c3cccc(OCCO)c3)N2C1=O -0.242
COCCOC(=O)N1C(=O)[C@@]2(c3cc(C#CCNC(N)=O)ccc31)[C@H](C(=O)NC[C@H](O)c1ccccc1)[C@H]1C(=O)O[C@H](c3ccccc3)[C@H](c3ccccc3)N1[C@@H]2c1ccccc1OCCO -0.533
COC(=O)[C@@]1(Cc2ccc(OC)cc2)[C@H]2c3cc(C(=O)N4CCCC4)n(Cc4ccccc4)c3C[C@H]2CN1C(=O)c1ccccc1 2.01
